“And” between values parts separate entries of the source, which are not always exact repeats. Equal values may be shown once. Records with an inconclusive call do not appear. Where a call stands in place of a potency, no number is given. Some compounds were tested as several samples or in several runs, with calls that do not always agree. The source made the active and inactive calls. Unless noted, calls follow the shape of the dose curve; as a rule, active = well fitted curve in the direction sought with a large enough effect in the repeat runs; inconclusive = weak or mixed curves; inactive = no such curve, though single readings can be large; an effect the other way counts as inactive or inconclusive.
Legend:
[1] = qHTS assay to identify small molecule agonists of the peroxisome proliferator-activated receptor delta (PPARd) signaling pathway - cell viability counter screen (AID 743211); also: nearly all actives have a fitted effect of over 55% in size; also: potency is read from the fitted curve at half-maximal effect
Summary of the method: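 Viability was measured as CellTiter-Glo luminescence (30 min, room temperature) in the same wells as the beta-lactamase readout. GeneBLAzer PPARd UAS-bla HEK293H cells received compound after 5 h plating and were incubated 17 h at 37 C.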

[2] = target: Peroxisome proliferator-activated receptor delta (Homo sapiens) (UniProt Q03181); assay: qHTS assay to identify small molecule agonists of the peroxisome proliferator-activated receptor delta (PPARd) signaling pathway (AID 743212; calls by dose curve)
Summary of the method: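 HEK293H UAS-bla reporter cells, human PPARd system; compounds delivered in DMSO after 5 h plating, then at 37 C. Beta-lactamase FRET read, 2 h RT substrate step.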

[3] = qHTS assay to identify small molecule antagonists of the peroxisome proliferator-activated receptor delta (PPARd) signaling pathway - cell viability counter screen (AID 743213); also: nearly all actives have a fitted effect of over 50% in size; also: potency is read from the fitted curve at half-maximal effect
Summary of the method: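 Same-well viability: cells pre-incubated 5 h, dosed with compound plus 300 nM L165041, kept 17 h at 37 C, FRET substrate 2 h RT, then CellTiter-Glo 30 min RT and luminescence.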

[4] = target: Peroxisome proliferator-activated receptor delta (Homo sapiens) (UniProt Q03181); assay: qHTS assay to identify small molecule antagonists of the peroxisome proliferator-activated receptor delta (PPARd) signaling pathway (AID 743215; active = well fitted inhibition curve with a large enough effect in the signal ratio in the repeat runs, not every such curve was filed as active; the % refers to the signal ratio;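 also: cells stimulated with agonist L165041 at 300 nM final during compound exposure; series mostly up to about 62 µM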)
Summary of the method: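 Read-out is beta-lactamase FRET fluorescence, measured 2 h after substrate addition at room temperature. Beforehand, UAS-bla HEK293H cells carrying the PPARd reporter were exposed to compounds with L165041 at 300 nM final for 17 h at 37 C.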

[5] = qHTS assay to identify small molecule agonists of the farnesoid-X-receptor (FXR) signaling pathway - cell viability counter screen (AID 743218); also: nearly all actives have a fitted effect of over 45% in size; also: potency is read from the fitted curve at half-maximal effect
Summary of the method: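 HEK 293T FXR-bla cells; 5 h pre-incubation, 16 h compound exposure at 37 C; LiveBLAzer substrate 2 h RT, then CellTiter-Glo 30 min RT, luminescence.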

[6] = qHTS assay to identify small molecule antagonists of the farnesoid-X-receptor (FXR) signaling pathway - cell viability counter screen (AID 743221; active = well fitted cell-killing curve with a large enough effect in the repeat runs, not every such curve was filed as active; also: nearly all actives have a fitted effect of over 50% in size; also: potency is read from the fitted curve at half-maximal effect)
Summary of the method: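 Cytotoxicity counter screen run in the FXR-bla reporter wells: HEK 293T cells exposed to compound with 50 uM (final) chenodeoxycholic acid for 16 h, 37 C, then viability measured by CellTiter-Glo luminescence after 30 min, room temperature.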

[7] = target: Vitamin D3 receptor (Homo sapiens) (UniProt P11473); assay: qHTS assay to identify small molecule agonists of the vitamin D receptor (VDR) signaling pathway (AID 743222; calls by dose curve)
Summary of the method: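 VDR-bla cells, 2,000/well; 4 h preincubation 37C; cpd (DMSO) 16 h; LiveBLAzer B/G substrate 2 h RT; fluorescence intensity read.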

[8] = target: Bile acid receptor (Homo sapiens) (UniProt Q96RI1); assay: qHTS assay to identify small molecule antagonists of the farnesoid-X-receptor (FXR) signaling pathway (AID 743217; active = well fitted inhibition curve with a large enough effect in the signal ratio in the repeat runs, not every such curve was filed as active; the % refers to the signal ratio)
Summary of the method: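 HEK 293T FXR-UAS-bla, 5000 cells/well; compound + CDCA 50 uM final; 16 h, 37 °C; B/G FRET substrate 2 h RT; fluorescence.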

[9] = target: Bile acid receptor (Homo sapiens) (UniProt Q96RI1); assay: qHTS assay to identify small molecule agonists of the farnesoid-X-receptor (FXR) signaling pathway (AID 743220; active = well fitted activation curve with a large enough effect in the signal ratio in the repeat runs, not every such curve was filed as active; the % refers to the signal ratio)
Summary of the method: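 Beta-lactamase reporter under UAS control in GeneBLAzer FXR HEK 293T cells (5000/well) measured with LiveBLAzer FRET substrate after 2 h at room temperature. Compound exposure lasted 16 h at 37C.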

[10] = target: Vitamin D3 receptor (Homo sapiens) (UniProt P11473); assay: qHTS assay to identify small molecule antagonists of the vitamin D receptor (VDR) signaling pathway (AID 743223; active = well fitted inhibition curve with a large enough effect in the signal ratio in the repeat runs, not every such curve was filed as active; the % refers to the signal ratio)
Summary of the method: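 Antagonist mode: compound added to VDR-bla cells alongside agonist 1alpha,25-dihydroxyvitamin D3 (3 nM final), incubation 16 h at 37C. Read-out is LiveBLAzer FRET fluorescence, 2 h at room temperature.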

Chain of Bile acid receptor (Homo sapiens) (Q96RI1 whole entry, looked up): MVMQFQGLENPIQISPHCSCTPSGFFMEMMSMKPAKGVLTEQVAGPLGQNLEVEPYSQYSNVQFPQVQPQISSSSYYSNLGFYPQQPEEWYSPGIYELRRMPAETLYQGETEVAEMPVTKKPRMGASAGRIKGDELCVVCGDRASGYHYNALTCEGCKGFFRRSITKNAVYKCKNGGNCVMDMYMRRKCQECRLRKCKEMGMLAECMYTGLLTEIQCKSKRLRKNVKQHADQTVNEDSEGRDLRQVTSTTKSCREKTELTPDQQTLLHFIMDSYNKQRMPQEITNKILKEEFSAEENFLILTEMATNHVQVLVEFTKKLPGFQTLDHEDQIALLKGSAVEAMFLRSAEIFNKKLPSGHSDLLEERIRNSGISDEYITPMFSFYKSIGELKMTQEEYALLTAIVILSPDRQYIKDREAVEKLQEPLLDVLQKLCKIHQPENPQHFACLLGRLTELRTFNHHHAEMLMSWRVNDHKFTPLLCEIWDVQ
Chain of Peroxisome proliferator-activated receptor delta (Homo sapiens) (Q03181 whole entry, looked up): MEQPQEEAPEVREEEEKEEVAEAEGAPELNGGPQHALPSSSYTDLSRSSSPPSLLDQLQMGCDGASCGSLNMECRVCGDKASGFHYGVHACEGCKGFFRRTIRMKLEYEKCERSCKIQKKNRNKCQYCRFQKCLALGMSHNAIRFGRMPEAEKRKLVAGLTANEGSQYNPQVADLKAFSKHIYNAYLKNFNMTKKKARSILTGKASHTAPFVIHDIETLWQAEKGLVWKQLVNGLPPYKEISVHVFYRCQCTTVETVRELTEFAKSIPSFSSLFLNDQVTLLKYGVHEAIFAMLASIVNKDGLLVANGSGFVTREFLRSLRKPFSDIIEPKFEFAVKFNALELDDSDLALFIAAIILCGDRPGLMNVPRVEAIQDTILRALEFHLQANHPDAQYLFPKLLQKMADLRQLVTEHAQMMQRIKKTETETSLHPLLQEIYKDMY
Chain of Vitamin D3 receptor (Homo sapiens) (P11473 whole entry, looked up): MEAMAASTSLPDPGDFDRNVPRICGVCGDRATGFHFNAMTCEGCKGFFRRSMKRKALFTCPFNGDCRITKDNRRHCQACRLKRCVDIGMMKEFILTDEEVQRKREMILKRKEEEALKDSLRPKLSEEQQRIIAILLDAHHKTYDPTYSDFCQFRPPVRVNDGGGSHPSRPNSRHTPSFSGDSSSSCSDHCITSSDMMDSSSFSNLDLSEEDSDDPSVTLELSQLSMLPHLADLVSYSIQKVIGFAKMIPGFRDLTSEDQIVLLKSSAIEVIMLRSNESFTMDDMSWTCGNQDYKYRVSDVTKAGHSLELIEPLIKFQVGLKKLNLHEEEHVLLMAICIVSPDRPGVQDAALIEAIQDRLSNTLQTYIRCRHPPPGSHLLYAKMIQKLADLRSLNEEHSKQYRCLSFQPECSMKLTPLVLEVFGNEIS

SMILES | Potency [1] | outcome [2] | Potency [3] | outcome [4] | Potency [5] | Potency [6] | Potency [7] | outcome [8] | outcome [9] | Potency [10]
CCC(=O)O | inactive | inactive | inactive | inactive | inactive | inactive | inactive | – | – | –
C=C(C)C(=O)OCCC[Si](OC)(OC)OC | inactive | inactive | inactive | inactive | inactive | inactive | – | – | – | –
CCCCC(CC)COC(=O)CCCCCCCC(=O)OCC(CC)CCCC (stereo not drawn) | inactive | inactive | inactive | inactive | inactive | inactive | – | inactive | inactive | –
CCCCCCOC(C)=O | inactive | inactive | inactive | inactive | – | inactive | – | inactive | inactive | –
C[C@@H]1O[C@@H](OC[C@H]2O[C@@H](Oc3c(-c4ccc(O)c(O)c4)oc4cc(O)cc(O)c4c3=O)[C@H](O)[C@@H](O)[C@@H]2O)[C@H](O)[C@H](O)[C@H]1O | inactive | inactive | inactive | inactive | – | inactive | inactive | – | – | –
S=c1nc[nH]c2nc[nH]c12 | 23.9 µM (active) | inactive | – | inactive | – | – | – | – | – | –
Cc1ccc(C(=O)O)o1 | inactive | inactive | inactive | inactive | – | inactive | – | – | – | inactive
OCC1CCCO1 (stereo not drawn) | inactive | inactive | inactive | inactive | – | inactive | – | inactive | inactive | inactive
COC(=O)c1ccccc1O | inactive | inactive | inactive | inactive | – | inactive | inactive | – | – | –
CCc1ccccc1O | inactive | inactive | inactive | inactive | inactive | inactive | inactive | inactive | inactive | –
CS(=O)(=O)c1ccc([C@@H](O)[C@@H](CO)NC(=O)C(Cl)Cl)cc1 | inactive | inactive | inactive | inactive | inactive | inactive | inactive | – | – | –
CCC(C)C=O (stereo not drawn) | inactive | inactive | inactive | inactive | – | inactive | inactive | inactive | inactive | –
CCCCC/C=C\C/C=C\CCCCCCCC(=O)OC | inactive | inactive | inactive | – | inactive and 54.9 µM (active) | inactive | – | – | – | –
CCCCCCCCCCCCN | inactive and 19.5 µM (active) | inactive | inactive and 49 µM (active) | inactive | inactive and 43.6 µM (active) | inactive and 49 µM (active) | – | – | – | –
CCCCCC/C=C/CCCCCCCC(=O)O | inactive | inactive | inactive | inactive | inactive | inactive | – | inactive | inactive | –
CCCCOCCOCCOC(=O)CCCCC(=O)OCCOCCOCCCC | inactive | inactive | inactive | inactive | – | inactive | – | inactive | inactive | inactive
CCOC(=O)/C=C\C(=O)OCC | inactive | inactive | inactive | inactive | – | inactive | – | – | – | –
COCC(=O)O | inactive | inactive | inactive | inactive | inactive | inactive | – | – | – | –
CCCCC(CC)C(=O)OCCOCCOCCOC(=O)C(CC)CCCC (stereo not drawn) | inactive | inactive | inactive | inactive | – | inactive | inactive | – | – | inactive
c1ccc2ccccc2c1 | inactive | inactive | – | inactive | inactive | inactive | – | inactive | inactive | inactive
c1ccc2[nH]cnc2c1 | inactive | inactive | inactive | inactive | – | inactive | inactive | inactive | inactive | –
CCCCNC(N)=O | inactive | inactive | inactive | inactive | inactive | inactive | – | inactive | inactive | –
Clc1ccc(Cl)c(Cl)c1Cl | inactive | inactive | – | inactive | inactive | inactive | inactive | inactive | inactive | inactive
Cc1cc(=O)[nH]c(C(C)C)n1 | inactive | inactive | inactive | inactive | inactive | inactive | – | inactive | inactive | inactive

Reference: PubChem BioAssay (Tox21)
